Screening results from PubChem BioAssay.
sEH act: activators of human soluble epoxide hydrolase. P34913. purified human sEH enzymatic activity, activator screen. activation, % at 2 µM. 91,000 tested, 0.04% active; in the data active means activation above about 37%
CYP2C9 inhib: blocks human cytochrome P450 2C9. CYP2C9 Supersomes, luciferin-H conversion, luminescence. 96,000 tested, 20% active. inhibition, % at 5 µM. P11712. AID 777;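 active means blocking of liver enzyme CYP2C9 beyond about 50% at 5 µM, limit read from the data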
CYP2C19 inh: human CYP2C19 inhibition | P33261 | CYP2C19 Supersomes, luciferin-H EGE luminescence, 30 min | inhibition, % at 5 µM | 96,000 tested, 21% active;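 active means CYP2C19 inhibition above a set limit at 5 µM in the primary screen, cut at about 50% in these data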
Target sequence (P33261 whole entry, looked up): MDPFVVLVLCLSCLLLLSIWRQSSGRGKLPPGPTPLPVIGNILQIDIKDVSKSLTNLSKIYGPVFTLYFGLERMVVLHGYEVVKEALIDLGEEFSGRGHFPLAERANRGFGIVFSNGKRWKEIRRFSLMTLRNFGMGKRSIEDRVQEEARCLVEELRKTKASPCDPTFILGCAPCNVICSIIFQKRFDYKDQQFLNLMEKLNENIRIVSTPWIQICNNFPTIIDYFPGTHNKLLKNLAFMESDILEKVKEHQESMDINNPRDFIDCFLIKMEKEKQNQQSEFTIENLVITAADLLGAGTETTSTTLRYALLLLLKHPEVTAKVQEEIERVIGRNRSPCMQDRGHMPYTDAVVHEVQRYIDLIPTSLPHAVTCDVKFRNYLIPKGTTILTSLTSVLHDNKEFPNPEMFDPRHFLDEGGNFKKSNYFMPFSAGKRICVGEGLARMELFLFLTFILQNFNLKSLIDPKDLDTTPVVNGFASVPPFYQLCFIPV
CYP2C19 activ: increases human CYP2C19 enzyme activity; recombinant CYP2C19, luciferin-H EGE luminescence; hits give high values; 0 = fully inhibited enzyme, 1 = untreated enzyme; AID 1025; activation factor at 5 µM; 96,000 tested, under 10 active;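 active means activation factor of at least 2 at 5 µM in the primary screen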
CYP2C9 act: CYP2C9 (human) activation | activation factor at 5 µM | AID 1024 | 96,000 tested, 1.4% active | recombinant CYP2C9, luciferin-H conversion, luminescence; hits give high values; factor 1 = untreated enzyme, 0 = blocked | P11712;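 active means activation factor of 2 or more for CYP2C9 at a 5 µM dose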
sEH inhibitor: inhibitors of human soluble epoxide hydrolase. P34913. recombinant human sEH enzymatic activity assay. inhibition, % at 2 µM. 91,000 tested, 0.34% active. AID 707; in the data active means inhibition above about 80%
Large screens that a line does not name were inactive. An excerpt weighted towards active compounds, which were near 27% of everything screened.

CC(C)C(=O)Nc1nnc(SCC(=O)NCc2cccs2)s1	none
CCOC(=O)N1CCN(C(=O)C(C)N(c2ccc(Oc3ccccc3)cc2)S(C)(=O)=O)CC1 (stereo unspecified)	none (no result: sEH act, sEH inhibitor)
N#Cc1cc(-c2ccccc2)nnc1Sc1ccc(Cl)cc1	none
CC(CC(=O)Nc1nncs1)c1ccccc1 (stereo unspecified)	none (no result: CYP2C9 inhib, CYP2C19 inh, CYP2C19 activ, CYP2C9 act)
CC(C)=CC1C(C(=O)Nc2ccc(Br)cn2)C1(C)C (stereo unspecified)	none
O=C(Nc1cccc(-c2csc(-c3ccccc3)n2)c1)c1cccs1	CYP2C9 inhib 91, CYP2C19 inh 51
CC1Cc2cc(/C(O)=C3/C(=O)C(=O)N(Cc4ccco4)C3c3cccs3)ccc2O1 (stereo unspecified)	none
CCCNC(=O)C(CC)NS(=O)(=O)c1ccc(OC)cc1 (stereo unspecified)	none
CC(C)(C)n1nc2c(c1NC(=O)c1ccc(S(=O)(=O)N3CCCCC3)cc1)CS(=O)C2 (stereo unspecified)	none
O=C(Nc1cc(C(F)(F)F)ccc1N1CCOCC1)c1cccnc1	none
O=C(CSc1ncn[nH]1)NCCOc1ccccc1	none
COc1ccccc1CCNC(=O)c1ccc(C)o1	CYP2C19 inh 68 (no result: sEH act, sEH inhibitor)
O=C(CSc1nnc(CCc2ccccc2)n1-c1ccc(Cl)cc1)NCc1ccccc1	CYP2C9 inhib 89, CYP2C19 inh 84
CCOC(=O)CCc1c(C)c2ccc(OCc3nn[nH]n3)cc2oc1=O	CYP2C9 inhib 71
CCN(CC)C(=O)CSc1nc(N)c2c3c(sc2n1)CC(C)CC3 (stereo unspecified)	CYP2C9 inhib 54, CYP2C19 inh 56
COc1ccc(CN(C)c2ncnc(N)n2)cc1	CYP2C19 inh 78
CC(OC(=O)c1cccc(NS(C)(=O)=O)c1)C(=O)Nc1ccc(N2CCOCC2)cc1 (stereo unspecified)	none
Nc1nc(CN2CCc3ccccc3C2)nc(Nc2ccccc2)n1	CYP2C9 inhib 51.5
CCOCCCNC(=O)C(c1ccc(Cl)cc1)N1CCN(c2ccccc2)CC1 (stereo unspecified)	CYP2C19 inh 51
CCOCCn1c(SCc2c(F)cccc2Cl)nc2c1c(=O)[nH]c(=O)n2C	none
CCNc1oc(COc2cccc(C)c2)nc1C#N	CYP2C9 inhib 51, CYP2C19 inh 98
Cc1ccc(S(=O)(=O)NNC(=O)C2Cc3c(ccc4ccccc34)O2)cc1 (stereo unspecified)	CYP2C9 inhib 56
COc1ccc(Cl)cc1C(=O)NCCN(C)C	none
CCOc1ccccc1N(C(=O)c1snc(C(N)=O)c1N)C(C(=O)NCCC(C)C)c1ccco1 (stereo unspecified)	CYP2C9 inhib 50
O=C(CC1Oc2ccccc2NC1=O)NCCCN1CCCC1=O (stereo unspecified)	none (no result: sEH act, sEH inhibitor)
O=C(Cn1sc2ccccc2c1=O)NC12CC3CC(CC(C3)C1)C2	CYP2C9 inhib 90.3
O=C(OCC#CCSc1nnc(-c2cccc3ccccc23)o1)c1cccs1	CYP2C9 act 2
CCOC(=O)c1cn2cccnc2n1	none
CCCOc1ccc(S(=O)(=O)NCCN2CCOCC2)c2ccccc12	CYP2C19 inh 99
CCc1nccn1S(=O)(=O)c1ccc(OC)c(C)c1C	CYP2C19 inh 71
COc1ccc(C2Nc3ccccc3C(=O)N2Cc2ccco2)cc1COc1ccccc1F (stereo unspecified)	CYP2C9 inhib 99.4, CYP2C19 inh 90.0
Cc1nn(C)c(C)c1S(=O)(=O)N(CC(=O)N1CCc2ccccc2C1)c1ccc(C(C)C)cc1	CYP2C9 inhib 81, CYP2C19 inh 96
COc1ccc(C(=O)/C=C\c2ccc(NC(=O)c3cccs3)cc2)cc1	none
COc1ccc(NC(=O)CC2C(=O)N(c3ccc(OC)cc3)C(=O)N2C(C)C)cc1 (stereo unspecified)	CYP2C19 inh 56
O=C(O)c1ccc(NS(=O)(=O)c2ccc(Cl)c(Cl)c2)cc1O	none (no result: sEH act, sEH inhibitor)
O=C(CCCCCn1c(SCC(=O)c2ccccc2)nc2ccccc2c1=O)NCc1ccco1	CYP2C9 inhib 98, CYP2C19 inh 82
O=S(=O)(c1cc(C(F)(F)F)ccc1Cl)N1CCCCCC1	none (no result: sEH act, sEH inhibitor)
CC(C)C(O)(C#CCN1CCCCC1)c1ccccc1 (stereo unspecified)	CYP2C19 inh 72
COc1ccc(C2C3=C(Nc4ncnn42)c2ccccc2CCC3)cc1 (stereo unspecified)	CYP2C9 inhib 67.7, CYP2C19 inh 92.5 (no result: sEH act, sEH inhibitor)
CCOC(=O)C1CCN(C(C(=O)Nc2ccc3c(c2)OCCO3)c2ccccc2)CC1 (stereo unspecified)	CYP2C9 inhib 89
CC(=O)Nc1ccc(Cl)cc1C(=O)O	none
Cc1cc(C)c(S(=O)(=O)N2CCN(c3ccc([N+](=O)[O-])c(NCc4ccco4)c3)CC2)c(C)c1	CYP2C9 inhib 53
O=C(NCC(=O)N(c1ccc2c(c1)OCCO2)C(C(=O)NC1CCCC1)c1ccco1)c1ccco1 (stereo unspecified)	none (no result: CYP2C9 inhib, CYP2C19 inh, CYP2C19 activ, CYP2C9 act)
COc1ccccc1NC(=O)CSc1nc2nc(C)cc(C)c2c(=O)[nH]1	CYP2C9 inhib 52
COc1ccc(NC(=O)C2CCCN(C)C2)cc1OCC(C)C (stereo unspecified)	none (no result: CYP2C9 inhib, CYP2C19 inh, CYP2C19 activ, CYP2C9 act)
Cc1ccc(-c2nc3ncccn3c2NC2CCCC2)o1	none
Cc1cc(C)c(S(C)(=O)=O)c(Sc2ccc(Cl)cc2)n1	CYP2C9 inhib 65
O=C(CSc1nnnn1Cc1ccccc1)c1ccccc1	CYP2C19 inh 74.3
CCCCCN(C(=O)CN(C)Cc1ccc(OC)cc1OC)c1c(N)n(CCCC)c(=O)[nH]c1=O	none
Cc1ccc(NC(=O)CCNS(=O)(=O)c2ccc3c(c2)oc(=O)n3C)c(C)c1	none (no result: sEH act, sEH inhibitor)
O=C(CCCC(=O)N1CCCc2ccccc21)N1CCCc2ccccc21	CYP2C19 inh 95 (no result: sEH act, sEH inhibitor)
OC(c1ccc(Cl)cc1)C(O)c1nc2ccccc2[nH]1 (stereo unspecified)	CYP2C19 inh 77
CSc1ncccc1C(=O)OCC(=O)Nc1cc(C(F)(F)F)ccc1N1CCOCC1	CYP2C9 inhib 51.4
O=C(OCC(=O)N1CCCCC1)c1cc2ccccc2cc1O	CYP2C19 inh 76
COc1ccc(C)cc1NC(=O)CSc1nnc(COc2ccc(Cl)cc2)n1Cc1ccco1	none
O=C1C2C3C=CC(C2C(=O)N1C1CCCCC1)C1C(=O)N(C2CCCCC2)C(=O)C31 (stereo unspecified)	none
COc1ccccc1-n1cnnc1SCC(=O)N1CCN(S(=O)(=O)c2ccccc2)CC1	CYP2C19 inh 60.0
CCCN(CCC)CCNS(=O)(=O)c1ccc2c(c1)oc(=O)n2C	none
COc1ccc(C(=O)CSc2cc(C)nc(SCC(=O)c3ccc(C)cc3)n2)cc1	none (no result: CYP2C9 inhib, CYP2C19 inh, CYP2C19 activ, CYP2C9 act)
